Results taken from PubChem BioAssay (NCI).
Where “and” joins values, the source holds several entries; their conditions need not be identical. Identical values can stand only once. This is part of a sample that, as a whole, favours compounds with a hit. Of some 83,000 tested, about 20% had one in any assay.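 Note: values are percent growth. 100 is the growth of untreated cells, values between 100 and 0 indicate rising inhibition; between -100 and 0 indicates cell death.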 Calls of active or inactive are those of the source. The calls were made as follows: active = growth percent below 10; inactive = the rest.

Assays:
Experiment in all cases: NCI-60 one-dose screen, 48 h (100 = growth as untreated, 0 = no growth, -100 = all killed)
Details in all cases: 10 µM unless noted
NCI-H23 lung = tested on: NCI-H23 lung
NCI-H226 lung = tested on: NCI-H226 lung
NCI-H322M lung = tested on: NCI-H322M lung
HOP-62 NSCLC = tested on: HOP-62 NSCLC
NCI-H460 lung = tested on: NCI-H460 lung
HOP-92 NSCLC = tested on: HOP-92 NSCLC
NCI-H522 lung = tested on: NCI-H522 lung
A549/ATCC NSCLC = tested on: A549/ATCC NSCLC
786-0 renal = tested on: 786-0 renal
COLO 205 colon = tested on: COLO 205 colon
DU-145 prostate = tested on: DU-145 prostate
K-562 leukemia = tested on: K-562 leukemia
MALME-3M melanoma = tested on: MALME-3M melanoma
MDA-MB-231 breast = tested on: MDA-MB-231 breast
RXF 393 renal = tested on: RXF 393 renal
SF-268 CNS = tested on: SF-268 CNS
SF-295 CNS = tested on: SF-295 CNS
SF-539 CNS = tested on: SF-539 CNS
UACC-257 melanoma = tested on: UACC-257 melanoma
M14 melanoma = tested on: M14 melanoma

SMILES | growth (NCI-H23 lung) | growth (NCI-H226 lung) | growth (NCI-H322M lung) | growth (HOP-62 NSCLC) | growth (NCI-H460 lung) | growth (HOP-92 NSCLC) | growth (NCI-H522 lung) | growth (A549/ATCC NSCLC) | growth (786-0 renal) | growth (COLO 205 colon) | growth (DU-145 prostate) | growth (K-562 leukemia) | growth (MALME-3M melanoma) | growth (MDA-MB-231 breast) | growth (RXF 393 renal) | growth (SF-268 CNS) | growth (SF-295 CNS) | growth (SF-539 CNS) | growth (UACC-257 melanoma) | growth (M14 melanoma)
COc1cc2c(c(OC)c1OC)-c1ccc(O)cc1[C@@H](NC(C)=O)CC2 | 37.7% (inactive) and 13.8% (inactive) | 5.36% (active) and 46.3% (inactive) | 42.7% (inactive) and 1.84% (active) | 37.8% (inactive) and 21.6% (inactive) | 5.66% (active) and 0.839% (active) | 16.7% (inactive) | 17% (inactive) and -32.6% (active) | 14.9% (inactive) | 29.2% (inactive) and 32.5% (inactive) | -32.6% (active) and -83.8% (active) | -21.6% (active) and -35.8% (active) | 3.22% (active) | 26.4% (inactive) | 9.66% (active) and -7.09% (active) | 26.3% (inactive) and 40.5% (inactive) | 19.5% (inactive) and 21% (inactive) | -13.7% (active) and -23.2% (active) | 2.98% (active) and -2.84% (active) | 54.1% (inactive) and 48.7% (inactive) | 11.5% (inactive) and 16.8% (inactive)
CN(C)c1ccc(N)cc1 | 96.6% (inactive) and 10.7% (inactive) | 101% (inactive) and 82.3% (inactive) | 95.3% (inactive) and 111% (inactive) | 93.7% (inactive) and 47.1% (inactive) | 103% (inactive) and 54.2% (inactive) | 98.1% (inactive) and 41.6% (inactive) | 85.1% (inactive) | 97.2% (inactive) and 33.1% (inactive) | 109% (inactive) | 103% (inactive) and 43.1% (inactive) | 113% (inactive) and 58.4% (inactive) | 83.7% (inactive) and 44.9% (inactive) | 115% (inactive) and 95.7% (inactive) | 88% (inactive) and 58.6% (inactive) | 109% (inactive) and 84.7% (inactive) | 97.9% (inactive) and 65.8% (inactive) | 110% (inactive) and 59.9% (inactive) | 104% (inactive) and 67% (inactive) | 92.5% (inactive) and 4.45% (active) | 101% (inactive)
C[C@]12CCC3[C@@H](C[C@@H]4SC(Nc5ccccc5)=N[C@@]45CC(=O)CC[C@]35C)[C@@H]1CCC2=O (stereo not given in full) | 42.5% (inactive) | 49.4% (inactive) | 58.2% (inactive) | 12.6% (inactive) | -13% (active) | -18.2% (active) | -66% (active) | 33.5% (inactive) | -45% (active) | -46.3% (active) | -14.7% (active) | 1.87% (active) | 8.73% (active) | 5.67% (active) | -63.8% (active) | 27% (inactive) | 24.2% (inactive) | -44.8% (active) | 3.21% (active) | 0.48% (active)
O=[P+](O)c1cccnc1 | 103% (inactive) | 105% (inactive) | 94.9% (inactive) | 90.3% (inactive) | 107% (inactive) | 109% (inactive) | 75.7% (inactive) | 101% (inactive) | 98.2% (inactive) | 102% (inactive) | 114% (inactive) | 99.1% (inactive) | 106% (inactive) | 107% (inactive) | 114% (inactive) | 98.2% (inactive) | 103% (inactive) | 105% (inactive) | 104% (inactive) | 106% (inactive)
COc1ccc(CN)cc1OC | 101% (inactive) and 104% (inactive) | 113% (inactive) and 105% (inactive) | 135% (inactive) and 96.9% (inactive) | 107% (inactive) and 101% (inactive) | 124% (inactive) and 102% (inactive) | 108% (inactive) | 107% (inactive) and 98.5% (inactive) | 108% (inactive) and 102% (inactive) | 105% (inactive) and 101% (inactive) | 122% (inactive) and 109% (inactive) | 111% (inactive) and 106% (inactive) | 131% (inactive) | 96.8% (inactive) | 109% (inactive) and 107% (inactive) | 126% (inactive) | 108% (inactive) and 98.9% (inactive) | 104% (inactive) | 105% (inactive) and 99.3% (inactive) | 106% (inactive) and 101% (inactive) | 110% (inactive) and 98.7% (inactive)
CO[C@@H]([CH2][Hg][O]C(=O)c1ccccc1)[C@@H]([CH2][Hg][O]C(=O)c1ccccc1)OC | 102% (inactive) | 93.2% (inactive) | 105% (inactive) | 81.8% (inactive) | 103% (inactive) | 114% (inactive) | -53.9% (active) | 95.6% (inactive) | 101% (inactive) | 84.8% (inactive) | 91.4% (inactive) | 30.1% (inactive) | 35.6% (inactive) | 88.9% (inactive) | 114% (inactive) | 102% (inactive) | 106% (inactive) | 102% (inactive) | 90.7% (inactive) | 79.5% (inactive)
C[C@]12CC[C@H](O)C[C@@H]1CC[C@@H]1[C@@H]2CC[C@]2(C)OC(=O)CC[C@@H]12 | 108% (inactive) | 102% (inactive) | 87.2% (inactive) | 97.3% (inactive) | 109% (inactive) | 91.1% (inactive) | 81.2% (inactive) | 72.8% (inactive) | 88.7% (inactive) | 72.5% (inactive) | 107% (inactive) | 118% (inactive) | 82.7% (inactive) | 91.1% (inactive) | 117% (inactive) | 98.7% (inactive) | 93.9% (inactive) | 95.9% (inactive) | 73.7% (inactive) | 100% (inactive)
C[C@]12CC[C@H]3[C@@H](CC=C4c5nc(-c6ccc(Br)cc6)sc5CC[C@@]43C)[C@@H]1CC[C@@H]2O | 88.4% (inactive) | 100% (inactive) | 94.7% (inactive) | 106% (inactive) | 106% (inactive) | 130% (inactive) | 97.5% (inactive) | 106% (inactive) | 45% (inactive) | 119% (inactive) | 108% (inactive) | 76.7% (inactive) | 103% (inactive) | 89.5% (inactive) | 3.87% (active) | 90.2% (inactive) | 63.5% (inactive) | 9.53% (active) | 114% (inactive) | 90.5% (inactive)
Cc1ccc(NC2=N[C@]34CC(=O)CC[C@]3(C)[C@H]3CC[C@]5(C)C(=O)CC[C@H]5[C@@H]3C[C@@H]4S2)c(C)c1 | 54.2% (inactive) | 72.8% (inactive) | 79.5% (inactive) | 45.7% (inactive) | 45.8% (inactive) | 65.9% (inactive) | 24.6% (inactive) | 61.1% (inactive) | 5.54% (active) | 62.4% (inactive) | 25.9% (inactive) | 5.33% (active) | 27.3% (inactive) | 26.6% (inactive) | 28.8% (inactive) | 46.9% (inactive) | 63.8% (inactive) | 8.46% (active) | 65.6% (inactive) | 37.9% (inactive)
C[N+]1(CC#CC[N+]2(C)CCCC2)CCCC1 | 111% (inactive) | 91.1% (inactive) | 99.8% (inactive) | 105% (inactive) | 106% (inactive) | 90.6% (inactive) | 99.5% (inactive) | 107% (inactive) | 99.2% (inactive) | 103% (inactive) | 106% (inactive) | 106% (inactive) | 99% (inactive) | 102% (inactive) | 103% (inactive) | 95.9% (inactive) | 98.6% (inactive) | 105% (inactive) | 105% (inactive) | 103% (inactive)
COc1ccc(O)c2c(=O)c3c(OC)cc4c(c3oc12)[C@@H]1C=CO[C@@H]1O4 | 6.73% (active) | 36.8% (inactive) | 42.4% (inactive) | 36.6% (inactive) | 8.73% (active) | 70.5% (inactive) | 41.9% (inactive) | 50% (inactive) | 74.6% (inactive) | 36.1% (inactive) | 21.9% (inactive) | 101% (inactive) | 62.8% (inactive) | 67% (inactive) | 61.6% (inactive) | 54.9% (inactive) | 81.6% (inactive) | 37.9% (inactive) | 89.6% (inactive) | 67.4% (inactive)
O=P(O)(Nc1ccccc1)Nc1ccccc1 | 91.1% (inactive) | 102% (inactive) | 90.6% (inactive) | 83.3% (inactive) | 99.2% (inactive) | 89.1% (inactive) | 85.6% (inactive) | 91% (inactive) | 93.7% (inactive) | 115% (inactive) | 97% (inactive) | 51.9% (inactive) | 94.3% (inactive) | 109% (inactive) | 93.9% (inactive) | 102% (inactive) | 96.1% (inactive) | 91.6% (inactive) | 89.3% (inactive) | 88.4% (inactive)
O=C(Cc1ccccc1)c1ccccc1 | 94.5% (inactive) | 102% (inactive) | 103% (inactive) | 98.5% (inactive) | 98.9% (inactive) | 88.1% (inactive) | 103% (inactive) | 107% (inactive) | 102% (inactive) | 102% (inactive) | 105% (inactive) | 104% (inactive) | 98.7% (inactive) | 110% (inactive) | 103% (inactive) | 103% (inactive) | 112% (inactive) | 98.8% (inactive) | 98% (inactive) | 107% (inactive)
